According to the supplement of paper PMC10849652:
Of roughly 8,800 targets only a part is listed; those with a hit were picked by preference. About 0.5% of all pairs of compound and target were hits.

What was measured:
Assay in all cases: log2 fold change, soluble protein after heating vs DMSO (PISA); higher = thermal stabilisation; K562 lysate, 10 uM; active = over 0.2 and 3.5 SD of the protein, either way, in both replicates (recomputed)
pictilisib = compound: CS(=O)(=O)N1CCN(Cc2cc3nc(-c4cccc5[nH]ncc45)nc(N4CCOCC4)c3s2)CC1 [pictilisib]
In short: (§1)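 Values give the log-two fold change in thermal stability against solvent controls, from duplicates. Crude K562 extract at 1 mg/mL protein, made by dounce homogenisation in PBS pH 7.4 with 1 mM MgCl2, was treated with 10 μM compound for 30 min. After 3 min heating across 48°C-58°C, aliquots were pooled, adjusted to 0.5% NP-40 at 4°C and centrifuged at 21,000xg for 90 min. The supernatant was measured by TMTpro 16plex LC-MS/MS with channel sums equalised.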

crizotinib = compound: C[C@@H](Oc1cc(-c2cnn(C3CCNCC3)c2)cnc1N)c1c(Cl)ccc(F)c1Cl [crizotinib]
In short: as §1

[1] = compound: C[C@H](C1=CC=C(C=C1)C(=O)NC2=C3C=CNC3=NC=C2)N
In short: as §1

duvelisib = compound: C[C@H](Nc1ncnc2nc[nH]c12)c1cc2cccc(Cl)c2c(=O)n1-c1ccccc1 [duvelisib]
In short: as §1

gandotinib = compound: Cc1cc(Nc2cc(CN3CCOCC3)c3nc(C)c(Cc4ccc(Cl)cc4F)n3n2)n[nH]1 [gandotinib]
In short: as §1

tozasertib = compound: Cc1cc(Nc2cc(N3CCN(C)CC3)nc(Sc3ccc(NC(=O)C4CC4)cc3)n2)n[nH]1 [tozasertib]
In short: as §1

doramapimod = compound: Cc1ccc(-n2nc(C(C)(C)C)cc2NC(=O)Nc2ccc(OCCN3CCOCC3)c3ccccc23)cc1 [doramapimod]
In short: as §1

bafetinib = compound: Cc1ccc(NC(=O)c2ccc(CN3CC[C@H](N(C)C)C3)c(C(F)(F)F)c2)cc1Nc1nccc(-c2cncnc2)n1 [bafetinib]
In short: as §1

[2] = compound: Cc1cccc(CC(=O)N2CCc3c2ccc(-c2cn(C)c4ncnc(N)c24)c3F)n1
In short: as §1

dasatinib = compound: Cc1nc(Nc2ncc(C(=O)Nc3c(C)cccc3Cl)s2)cc(N2CCN(CCO)CC2)n1 [dasatinib]
In short: as §1

[3] = compound: Cn1cc(-c2ccc3c(c2)CCN3C(=O)Cc2cccc(C(F)(F)F)c2)c2c(N)ncnc21
In short: as §1

quisinostat = compound: Cn1cc(CNCC2CCN(c3ncc(C(=O)NO)cn3)CC2)c2ccccc21 [quisinostat]
In short: as §1

[4] = compound: NC(=O)Nc1cc(-c2cccc(F)c2)sc1C(=O)N[C@H]1CCCNC1
In short: as §1

[5] = compound: NC1(c2ccc(-c3nc4ccn5c(=O)[nH]nc5c4cc3-c3ccccc3)cc2)CCC1
In short: as §1

lapatinib = compound: CS(=O)(=O)CCNCc1ccc(-c2ccc3ncnc(Nc4ccc(OCc5cccc(F)c5)c(Cl)c4)c3c2)o1 [lapatinib]
In short: as §1

nilotinib = compound: Cc1cn(-c2cc(NC(=O)c3ccc(C)c(Nc4nccc(-c5cccnc5)n4)c3)cc(C(F)(F)F)c2)cn1 [nilotinib]
In short: as §1

[6] = compound: Cc1nc(Nc2n[nH]c3c2CN(C(=O)N[C@H](CN(C)C)c2ccccc2)C3(C)C)c2sccc2n1
In short: as §1

[7] = compound: Cc1ncc(-c2ccnc(Nc3ccc(S(C)(=O)=O)cc3)n2)n1C(C)C
In short: as §1

tipifarnib = compound: Cn1cncc1[C@@](N)(c1ccc(Cl)cc1)c1ccc2c(c1)c(-c1cccc(Cl)c1)cc(=O)n2C [tipifarnib]
In short: as §1

[8] = compound: NC(=O)c1cnc(N[C@@H]2CCCC[C@@H]2N)nc1Nc1cccc(-n2nccn2)c1
In short: as §1

Measured: log2 fold change

MBTPS1 (UniProt Q14703)
inactive: pictilisib 0.012 | crizotinib -0.008 | [1] 0.114 | duvelisib -0.006 | gandotinib -0.164 | tozasertib -0.009 | doramapimod 0.01 | bafetinib -0.001 | [2] -0.15 | dasatinib 0.106 | [3] -0.101 | quisinostat -0.053 | [4] 0.026 | [5] -0.045

LRRC9 (UniProt Q6ZRR7)
inactive: crizotinib -0.065 | [1] 0.032 | gandotinib -0.488 | tozasertib 0.053 | doramapimod 0.074 | quisinostat -0.171 | [4] -0.038
active: [2] 0.694

LRIF1 (UniProt Q5T3J3)
Chain of UniProt Q5T3J3 (Q5T3J3 whole entry, looked up): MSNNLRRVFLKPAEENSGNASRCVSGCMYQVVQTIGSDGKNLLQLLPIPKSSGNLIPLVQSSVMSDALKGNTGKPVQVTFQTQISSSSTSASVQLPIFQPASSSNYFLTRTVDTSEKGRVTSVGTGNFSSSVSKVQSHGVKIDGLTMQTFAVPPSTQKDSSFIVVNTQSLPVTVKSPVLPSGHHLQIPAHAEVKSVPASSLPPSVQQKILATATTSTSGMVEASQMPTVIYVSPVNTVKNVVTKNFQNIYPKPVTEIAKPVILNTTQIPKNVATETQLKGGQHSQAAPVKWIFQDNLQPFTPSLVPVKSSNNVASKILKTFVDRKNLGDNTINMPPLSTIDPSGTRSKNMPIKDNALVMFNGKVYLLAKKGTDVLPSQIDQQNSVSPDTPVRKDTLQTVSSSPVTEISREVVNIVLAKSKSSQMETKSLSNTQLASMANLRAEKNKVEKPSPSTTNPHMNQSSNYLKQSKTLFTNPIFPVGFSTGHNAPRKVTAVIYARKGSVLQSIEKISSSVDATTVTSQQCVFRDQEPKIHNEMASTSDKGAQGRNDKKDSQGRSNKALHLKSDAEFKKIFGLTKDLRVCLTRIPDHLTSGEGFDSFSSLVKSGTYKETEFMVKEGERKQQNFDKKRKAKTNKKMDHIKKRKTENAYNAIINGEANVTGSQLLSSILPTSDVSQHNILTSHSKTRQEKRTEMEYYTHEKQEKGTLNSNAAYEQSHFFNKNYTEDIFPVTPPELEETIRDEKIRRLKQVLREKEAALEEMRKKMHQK
inactive: lapatinib -0.094 | crizotinib 0.019 | [1] -0.008 | duvelisib -0.133 | gandotinib 0.006 | tozasertib 0.039 | doramapimod 0.026 | [2] -0.038 | nilotinib -0.147 | [6] 0.086 | dasatinib 0.047 | [7] 0.022 | [3] -0.011 | quisinostat 0 | tipifarnib 0.057 | [4] -0.008 | [8] -0.163 | [5] -0.056

LGALS3BP (UniProt Q08380)
Chain of UniProt Q08380 (Q08380 whole entry, looked up): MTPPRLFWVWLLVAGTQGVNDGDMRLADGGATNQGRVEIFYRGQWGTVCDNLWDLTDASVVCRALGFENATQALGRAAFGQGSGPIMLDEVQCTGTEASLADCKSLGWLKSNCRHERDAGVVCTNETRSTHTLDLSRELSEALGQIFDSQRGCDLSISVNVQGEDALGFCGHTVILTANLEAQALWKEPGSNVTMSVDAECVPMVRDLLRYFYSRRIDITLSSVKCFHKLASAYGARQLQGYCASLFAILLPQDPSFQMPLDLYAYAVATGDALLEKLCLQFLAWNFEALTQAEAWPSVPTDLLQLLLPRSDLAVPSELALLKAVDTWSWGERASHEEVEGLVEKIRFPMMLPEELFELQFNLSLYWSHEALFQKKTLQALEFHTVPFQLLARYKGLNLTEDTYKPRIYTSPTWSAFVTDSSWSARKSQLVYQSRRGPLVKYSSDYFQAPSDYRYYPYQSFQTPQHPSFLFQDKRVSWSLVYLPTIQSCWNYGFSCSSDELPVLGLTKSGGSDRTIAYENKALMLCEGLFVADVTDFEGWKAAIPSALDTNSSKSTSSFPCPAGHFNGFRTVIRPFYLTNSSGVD
inactive: lapatinib -0.239 | crizotinib 0.204 | [1] 0.035 | duvelisib -0.149 | gandotinib 0.197 | tozasertib 0.115 | doramapimod -0.087 | [2] 0.53 | nilotinib -0.056 | [6] 0.06 | dasatinib 0.339 | [7] -0.043 | [3] -0.128 | quisinostat -0.007 | tipifarnib -0.123 | [4] 0.111 | [8] 0.125 | [5] 0.137

KRAS isoform 2 (UniProt P01116)
Chain of UniProt P01116 (P01116 whole entry, looked up): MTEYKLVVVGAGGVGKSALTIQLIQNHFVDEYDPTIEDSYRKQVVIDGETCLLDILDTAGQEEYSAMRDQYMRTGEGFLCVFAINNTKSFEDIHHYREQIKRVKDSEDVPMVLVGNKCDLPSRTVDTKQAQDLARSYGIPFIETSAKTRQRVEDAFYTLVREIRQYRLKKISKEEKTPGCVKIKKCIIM
inactive: lapatinib -0.023 | crizotinib -0.016 | duvelisib -0.022 | tozasertib -0.043 | doramapimod -0.062 | dasatinib -0.029 | [3] -0.025 | quisinostat 0.018 | [4] 0.001 | [8] -0.046 | [5] 0.036

MPDZ (UniProt O75970)
inactive: lapatinib 0.046 | crizotinib 0.127 | [1] 0.099 | duvelisib -0.003 | gandotinib 0.016 | tozasertib 0.118 | doramapimod 0.053 | [2] -0.066 | nilotinib -0.097 | [6] 0.245 | dasatinib -0.082 | [7] -0.059 | [3] -0.049 | quisinostat -0.084 | tipifarnib 0.328 | [4] -0.057 | [8] -0.041 | [5] 0.112

KIF2A isoform 2 (UniProt O00139)
inactive: [1] 0.192 | gandotinib -0.059 | [2] -0.059

MDM2 isoform 11 (UniProt Q00987)
inactive: pictilisib -0.003 | crizotinib 0.014 | [1] -0.004 | gandotinib 0.044 | doramapimod 0.009 | bafetinib 0.054 | [2] -0.158 | quisinostat -0.2 | [4] -0.077 | [5] -0.195

KIF3C (UniProt O14782)
Chain of UniProt O14782 (O14782 whole entry, looked up): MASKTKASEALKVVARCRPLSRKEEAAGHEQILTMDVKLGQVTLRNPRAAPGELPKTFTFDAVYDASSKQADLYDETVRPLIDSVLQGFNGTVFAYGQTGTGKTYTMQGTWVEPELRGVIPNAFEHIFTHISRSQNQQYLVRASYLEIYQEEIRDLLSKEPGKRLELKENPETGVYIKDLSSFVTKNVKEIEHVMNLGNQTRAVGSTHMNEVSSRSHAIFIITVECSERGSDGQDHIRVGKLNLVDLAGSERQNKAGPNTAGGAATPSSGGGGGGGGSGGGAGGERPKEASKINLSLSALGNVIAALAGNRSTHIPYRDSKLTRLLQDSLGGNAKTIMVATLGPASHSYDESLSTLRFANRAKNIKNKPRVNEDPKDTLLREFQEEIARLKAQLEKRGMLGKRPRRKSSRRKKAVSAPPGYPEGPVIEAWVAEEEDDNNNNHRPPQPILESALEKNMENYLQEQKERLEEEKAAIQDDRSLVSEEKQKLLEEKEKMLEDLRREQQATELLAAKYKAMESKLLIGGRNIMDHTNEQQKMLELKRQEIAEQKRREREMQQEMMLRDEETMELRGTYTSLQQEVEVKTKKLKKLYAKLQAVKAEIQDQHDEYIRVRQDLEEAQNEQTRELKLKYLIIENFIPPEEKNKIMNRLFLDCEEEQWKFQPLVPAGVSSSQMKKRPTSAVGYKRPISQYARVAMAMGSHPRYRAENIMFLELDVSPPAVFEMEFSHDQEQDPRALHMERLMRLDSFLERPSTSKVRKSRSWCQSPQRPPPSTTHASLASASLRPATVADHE
inactive: lapatinib -0.172 | crizotinib -0.177 | [1] -0.119 | duvelisib 0 | gandotinib -0.002 | tozasertib -0.394 | doramapimod -0.031 | [2] 0.152 | nilotinib -0.038 | [6] -0.117 | dasatinib 0.026 | [7] 0.191 | [3] 0.062 | quisinostat -0.204 | tipifarnib -0.187 | [4] 0.043 | [8] -0.194 | [5] 0.145

KRAS (UniProt P01116)
inactive: lapatinib 0.019 | crizotinib 0.017 | [1] -0.078 | duvelisib 0.001 | gandotinib 0.044 | tozasertib -0.013 | doramapimod 0.006 | [2] 0.145 | nilotinib 0.034 | [6] -0.014 | dasatinib 0.049 | [7] 0.018 | [3] -0.015 | quisinostat 0.042 | tipifarnib 0.129 | [4] -0.001 | [8] 0.005 | [5] -0.032

KIF18B (UniProt Q86Y91)
inactive: lapatinib -0.024 | crizotinib -0.008 | duvelisib 0.068 | tozasertib -0.161 | doramapimod 0.077 | dasatinib 0.073 | [3] 0.076 | quisinostat -0.025 | [4] 0.17 | [8] 0.025

MED28 (UniProt Q9H204)
active: gandotinib 0.394
inactive: lapatinib 0.132 | crizotinib 0.021 | [1] -0.039 | duvelisib -0.034 | doramapimod -0.012 | [2] -0.038 | nilotinib 0.053 | [6] 0.053 | dasatinib -0.004 | [7] 0.053 | [3] -0.006 | quisinostat -0.007 | tipifarnib 0.015 | [4] -0.013 | [8] -0.005 | [5] -0.014

MARF1 (UniProt Q9Y4F3)
Chain of UniProt Q9Y4F3 (Q9Y4F3 whole entry, looked up): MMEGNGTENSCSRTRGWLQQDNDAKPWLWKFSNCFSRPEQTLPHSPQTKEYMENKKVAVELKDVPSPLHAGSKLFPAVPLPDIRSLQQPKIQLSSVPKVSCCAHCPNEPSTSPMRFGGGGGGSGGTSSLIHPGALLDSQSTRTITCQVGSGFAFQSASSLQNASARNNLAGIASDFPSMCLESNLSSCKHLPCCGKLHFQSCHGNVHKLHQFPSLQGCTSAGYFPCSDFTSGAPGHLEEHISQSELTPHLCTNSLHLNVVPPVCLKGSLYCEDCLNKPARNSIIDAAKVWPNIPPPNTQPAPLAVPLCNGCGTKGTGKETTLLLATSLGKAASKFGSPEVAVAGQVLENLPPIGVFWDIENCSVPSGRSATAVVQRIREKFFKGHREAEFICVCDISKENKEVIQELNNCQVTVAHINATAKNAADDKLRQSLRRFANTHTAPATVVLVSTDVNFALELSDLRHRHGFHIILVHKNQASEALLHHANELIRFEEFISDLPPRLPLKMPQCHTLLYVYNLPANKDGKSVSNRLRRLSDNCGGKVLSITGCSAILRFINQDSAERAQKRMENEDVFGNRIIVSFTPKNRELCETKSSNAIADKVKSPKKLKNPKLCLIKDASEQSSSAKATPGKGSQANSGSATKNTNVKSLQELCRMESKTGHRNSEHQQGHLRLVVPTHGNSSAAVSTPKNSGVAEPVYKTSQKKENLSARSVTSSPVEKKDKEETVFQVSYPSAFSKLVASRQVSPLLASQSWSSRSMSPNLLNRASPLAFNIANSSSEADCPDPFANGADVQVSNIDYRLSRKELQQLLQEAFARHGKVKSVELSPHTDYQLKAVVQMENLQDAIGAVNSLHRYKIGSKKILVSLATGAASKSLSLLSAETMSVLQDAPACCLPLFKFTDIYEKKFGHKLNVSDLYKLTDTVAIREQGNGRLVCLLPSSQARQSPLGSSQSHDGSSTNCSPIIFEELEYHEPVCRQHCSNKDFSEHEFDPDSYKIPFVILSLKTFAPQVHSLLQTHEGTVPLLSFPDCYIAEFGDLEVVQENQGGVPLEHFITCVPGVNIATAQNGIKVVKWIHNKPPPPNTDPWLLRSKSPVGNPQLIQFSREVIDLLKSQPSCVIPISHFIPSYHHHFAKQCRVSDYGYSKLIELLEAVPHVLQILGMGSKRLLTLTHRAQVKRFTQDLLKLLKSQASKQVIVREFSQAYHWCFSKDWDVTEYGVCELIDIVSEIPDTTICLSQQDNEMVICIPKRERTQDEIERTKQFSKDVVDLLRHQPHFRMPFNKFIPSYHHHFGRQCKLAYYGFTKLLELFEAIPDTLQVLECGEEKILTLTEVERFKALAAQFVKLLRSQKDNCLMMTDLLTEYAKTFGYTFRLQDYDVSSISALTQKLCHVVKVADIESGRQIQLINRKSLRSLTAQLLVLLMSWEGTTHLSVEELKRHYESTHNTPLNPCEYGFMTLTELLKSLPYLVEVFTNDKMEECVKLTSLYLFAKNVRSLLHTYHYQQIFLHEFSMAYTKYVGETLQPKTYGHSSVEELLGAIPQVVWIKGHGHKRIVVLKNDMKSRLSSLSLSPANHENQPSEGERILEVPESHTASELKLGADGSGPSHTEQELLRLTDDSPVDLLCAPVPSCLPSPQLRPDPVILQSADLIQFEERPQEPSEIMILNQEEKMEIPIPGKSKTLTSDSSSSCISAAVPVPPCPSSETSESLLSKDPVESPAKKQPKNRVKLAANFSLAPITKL
inactive: pictilisib -0.212 | crizotinib -0.021 | [1] 0.035 | duvelisib -0.002 | gandotinib -0.1 | tozasertib -0.032 | doramapimod -0.004 | bafetinib -0.012 | [2] 0.095 | nilotinib -0.064 | [6] 0.024 | dasatinib -0.031 | [7] 0.031 | [3] -0.03 | quisinostat -0.053 | tipifarnib -0.062 | [4] 0.088 | [5] -0.035

KRI1 (UniProt Q8N9T8)
inactive: pictilisib -0.072 | crizotinib -0.057 | [1] 0.011 | duvelisib 0.036 | gandotinib -0.022 | tozasertib 0.014 | doramapimod 0.023 | bafetinib 0.009 | [2] 0.045 | nilotinib -0.099 | [6] 0.02 | dasatinib -0.025 | [7] 0 | [3] -0.014 | quisinostat -0.125 | tipifarnib -0.073 | [4] -0.006 | [5] 0.06

LRP1 (UniProt Q07954)
active: quisinostat -0.936
inactive: lapatinib -0.047 | crizotinib -0.488 | tozasertib 0.239 | doramapimod 0.022 | [4] 0.114 | [8] 0.122

MOCS3 (UniProt O95396)
inactive: pictilisib 0.004 | crizotinib -0.127 | [1] -0.176 | duvelisib 0.009 | gandotinib 0.227 | tozasertib 0.027 | doramapimod 0.072 | bafetinib -0.054 | [2] 0.348 | nilotinib -0.008 | [6] -0.054 | dasatinib -0.056 | [7] 0.056 | [3] -0.049 | quisinostat -0.219 | tipifarnib 0.045 | [4] -0.054 | [5] -0.03

MRPL22 (UniProt Q9NWU5)
inactive: lapatinib -0.023 | crizotinib -0.047 | [1] -0.038 | gandotinib -0.018 | doramapimod 0.016 | [2] 0.05 | nilotinib 0.04 | [6] 0.017 | [7] 0.03 | quisinostat 0.025 | tipifarnib -0.003 | [4] -0.001 | [8] -0.073 | [5] 0.081

MAPKAP1 (UniProt Q9BPZ7)
Chain of UniProt Q9BPZ7 (Q9BPZ7 whole entry, looked up): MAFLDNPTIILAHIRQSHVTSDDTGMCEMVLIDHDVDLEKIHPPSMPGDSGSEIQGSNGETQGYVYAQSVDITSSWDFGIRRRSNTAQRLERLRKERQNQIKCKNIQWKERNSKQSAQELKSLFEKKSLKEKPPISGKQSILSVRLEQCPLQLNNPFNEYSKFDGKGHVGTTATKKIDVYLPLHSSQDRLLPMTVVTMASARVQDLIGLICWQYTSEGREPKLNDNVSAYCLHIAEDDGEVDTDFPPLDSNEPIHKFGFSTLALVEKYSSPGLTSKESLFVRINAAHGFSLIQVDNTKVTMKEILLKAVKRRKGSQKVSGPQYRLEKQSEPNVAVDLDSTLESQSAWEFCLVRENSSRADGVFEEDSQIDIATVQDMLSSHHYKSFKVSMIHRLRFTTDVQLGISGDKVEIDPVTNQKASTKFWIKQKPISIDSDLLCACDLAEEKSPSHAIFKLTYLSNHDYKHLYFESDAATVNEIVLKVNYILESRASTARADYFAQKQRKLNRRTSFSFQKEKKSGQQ
inactive: crizotinib 0.02 | duvelisib -0.192 | tozasertib 0.113 | doramapimod -0.029 | nilotinib 0.105 | [6] -0.118 | dasatinib -0.085 | [7] 0.083 | [3] -0.003 | quisinostat -0.087 | tipifarnib -0.056 | [4] 0.042 | [5] -0.093

LSM11 (UniProt P83369)
Chain of UniProt P83369 (P83369 whole entry, looked up): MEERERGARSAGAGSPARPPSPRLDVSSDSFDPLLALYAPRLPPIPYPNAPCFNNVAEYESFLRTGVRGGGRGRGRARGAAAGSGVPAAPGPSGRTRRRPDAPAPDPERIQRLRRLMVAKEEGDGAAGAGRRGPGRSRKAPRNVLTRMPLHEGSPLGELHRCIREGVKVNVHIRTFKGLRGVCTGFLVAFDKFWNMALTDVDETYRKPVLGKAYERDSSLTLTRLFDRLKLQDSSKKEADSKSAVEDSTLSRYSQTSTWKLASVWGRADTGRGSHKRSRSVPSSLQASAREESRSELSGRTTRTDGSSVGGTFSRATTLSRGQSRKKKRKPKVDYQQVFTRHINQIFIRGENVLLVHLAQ
inactive: crizotinib 0.025 | [1] -0.123 | duvelisib 0.009 | gandotinib 0.039 | tozasertib 0.011 | doramapimod 0.123 | [2] -0.394 | dasatinib 0.266 | [3] -0.049 | quisinostat -0.114 | [4] 0.049 | [5] -0.037

LRRIQ1 (UniProt Q96JM4)
inactive: lapatinib 0.04 | crizotinib -0.278 | doramapimod -0.073 | quisinostat -0.518 | [4] 0.242 | [8] 0.019
